Bioassay records from PubChem BioAssay.
D1 PAM: enhances dopamine response at the human D1 receptor; P21728; HEK293 TREx D1 cells, calcium flux, dopamine EC20 potentiation; potentiation, % at 10 µM; 0.036% of 360,000 active; AID 504651; in the data active = potentiation above about 30%
Target sequence (P21728 whole entry, looked up): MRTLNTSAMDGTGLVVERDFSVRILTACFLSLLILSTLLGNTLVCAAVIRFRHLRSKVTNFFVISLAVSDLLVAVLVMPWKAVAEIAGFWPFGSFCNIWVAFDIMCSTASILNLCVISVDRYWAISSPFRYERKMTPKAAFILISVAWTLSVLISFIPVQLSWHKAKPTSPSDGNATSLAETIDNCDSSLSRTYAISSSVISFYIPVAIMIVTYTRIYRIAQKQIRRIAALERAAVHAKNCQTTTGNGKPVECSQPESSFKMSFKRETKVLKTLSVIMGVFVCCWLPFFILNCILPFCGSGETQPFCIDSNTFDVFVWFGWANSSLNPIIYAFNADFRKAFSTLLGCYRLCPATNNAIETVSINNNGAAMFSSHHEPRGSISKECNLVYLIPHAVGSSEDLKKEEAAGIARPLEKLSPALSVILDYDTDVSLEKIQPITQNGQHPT
D1 ag: human D1 receptor agonism | HEK293 T-REx D1 cells, calcium flux, agonist mode | 1% of 360,000 active | P21728 | activation, % at 2 µM
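Tetracycline-induced HEK293 TREx D1 cells, force-coupled to calcium signalling, were dye-loaded with a no-wash calcium kit. Compound was pin-added after a 10 s baseline. Fluorescence was read kinetically at 1 cycle/s for 180 s, with calcium rises flagged as agonism.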
GRP78 ERSR act: ER stress response induction in glioma | U87-MG GRP78 promoter luciferase reporter, 16 h | Potency, µM, actives largely listed as activators | 0.02% of 420,000 active | AID 602332; active = well fitted activation curve with a large enough effect; note: series mostly up to about 76 µM; nearly all actives have a fitted effect of over 35% in size
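Stably transfected U87-MG human glioma cells carrying a GRP78-based luminescent sensor were seeded at 1000 cells/well, pin-dosed with compounds and incubated 16 h. Luciferase reagent was then added, and end-point luminescence was read after 10 min at room temperature.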
TRHR PAM: allosteric enhancers of human TRH receptor; TRHR cells, fluo-8 calcium fluorescence, EC20 TRH enhancement; 0.66% of 360,000 active; enhancement, % at 2 µM; P34981; in the data active = enhancement above about 30%
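Enhancer read-out: after compound pinning and an initial kinetic agonist-mode read, an EC20 of TRH (10 nM final) was injected and fluo-8 calcium signal (Ex 480/Em 530) followed at 1 s/cycle for 100 cycles in TRHR-expressing cells.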
TRHR agonist: TRH receptor (human) agonism. 0.18% of 360,000 active. TRHR cells, calcium flux fluo-8, FDSS agonist mode. AID 493084. P34981. activation, % at 2 µM
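In this calcium-flux screen, cells bearing human TRHR are dye-loaded with fluo-8, baselined for 10 cycles, then exposed to library compounds; positive kinetic calcium responses during the agonist phase mark hits, with TRH as control.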
D1 antagonist: antagonists of human D1 dopamine receptor | HEK293 TREx D1 cells, calcium flux, dopamine EC80; stronger effect = lower value | 3.2% of 360,000 active | activity change, negative = inhibition, % at 10 µM | P21728; in the data active = activity change below about -30%
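Tetracycline-induced HEK293 Trex D1 cells, force-coupled to calcium, dye-loaded; compounds added and read 180 s, then EC80 dopamine added and calcium flux tracked kinetically another 180 s.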
Numbers stand for hits; 0 = inactive; ? = inconclusive; - = no result shown. In the library only some 4% were active in any assay of this set; here they are far more common. Cut-off read from the data, not from the text of the source, unless noted: active = activation above about 30%; inactive = the rest.

SMILES	D1 PAM	D1 ag	GRP78 ERSR act	TRHR PAM	TRHR agonist	D1 antagonist
CCOC(=O)N1CCN(c2c(Nc3cc(C)[nH]n3)c(=O)c2=O)CC1	-	0	0	34.7	0	0
COc1ccc(CN2CCc3cc(OC)c(OC)cc3C2)cc1O	0	0	0	0	0	-47.8
COc1ccc(CCNC(=O)C2CCN(c3ncnc4c3nc3n4CCCCC3)CC2)c(OC)c1	0	0	0	0	0	0
COc1ccc(CC(=O)NNC(=O)CCc2ccccc2)cc1OC	0	0	0	0	0	-33.6
Cc1nc2ccc(S(=O)(=O)NC(C(=O)Nc3nc4ccc(Cl)cc4s3)C(C)C)cc2s1 (stereo unspecified)	-	0	0	0	0	-41
CNC(=O)c1ccccc1NC(=O)c1c(O)c2c([nH]c1=O)CCCC2	0	0	0	0	0	0
O=c1[nH]cnc2sc3c(c12)CCC3	0	0	0	33	0	0
COc1ccc(/C(O)=C/c2nc3ccc(C(=O)NCCc4cccc(C)c4)cc3[nH]c2=O)cc1OC	0	71	0	0	0	0
O=C(O)c1cc(NC(=O)c2ccccc2F)cc(NC(=O)c2ccccc2F)c1	0	0	0	0	0	0
CN(Cc1cccs1)CC(O)COCc1ccco1 (stereo unspecified)	0	0	0	0	0	0
Cc1ccc(NC(=O)C2CCN(S(=O)(=O)c3c(C)noc3/C=C/N(C)C)CC2)cc1	0	0	0	0	0	0
Cn1c(=O)c(NCCc2ccccc2)c2c3c(cccc31)C(=O)c1ccccc1-2	0	393.8	0	0	175.4	-77.6
CC(=O)c1ccc(NC(=S)N2CCC(Cc3ccccc3)CC2)cc1	0	0	0	0	0	-35
CCOC(=O)c1[nH]c2ccc(OCC)cc2c1NC(=O)CN1CCCC(C)C1 (stereo unspecified)	0	0	0	0	0	-36.4
Cc1ccc(N=C2NC(=O)/C(=C\c3ccco3)S2)cc1	0	0	0	0	0	0
COc1ccccc1-c1cc(C(=O)NC(C)C)no1	-	-	0	-	-	-
CSc1nsc(NC(=O)OCc2ccc(Cl)cc2)n1	0	0	0	0	0	-36
CC(=O)Nc1cccc(NC(=O)c2ccc3c(c2)CCN3S(=O)(=O)c2ccccc2)c1	0	0	0	0	0	0
CC(=O)Nc1nonc1-c1nnc(SCC(=O)Nc2ccc(C)c(Cl)c2)n1-c1ccccc1	0	0	0	0	0	0
Cc1cccc(NC(=O)N2CCC(n3nnc4cc(C)ccc43)CC2)c1	0	0	0	0	0	0
CCS(=O)(=O)C1=NN2C(=N)/C(=C\c3ccc(OC(=O)c4ccco4)c(OC)c3)C(=O)N=C2S1	0	0	0	0	0	-33.0
N#Cc1c(-c2ccccc2)cc(C2CC2)nc1SCC(=O)c1cccs1	0	32.3	0	0	0	0
O=C(c1ccco1)N1CCN(S(=O)(=O)c2ccc([N+](=O)[O-])cc2)CC1	0	0	0	0	0	-33.8
COc1ccc(Cl)cc1-n1nnc(-c2nc(-c3ccccc3)no2)c1C	0	0	0	0	0	-56.6
CN1CCN(NC(=S)Nc2ccc(Oc3ccccc3)cc2)CC1	0	36	0	0	0	0
SMILES	D1 PAM	D1 ag	GRP78 ERSR act	TRHR PAM	TRHR agonist	D1 antagonist
S=C(NCc1ccc2c(c1)OCO2)NC1CCN(Cc2ccccc2)CC1	0	37.9	0	0	0	0
CCOCCCNC(=O)CCCn1nc(C)n2c(cc3sccc32)c1=O	0	0	0	0	0	-39
N=c1c2c3c(sc2ncn1Cc1ccco1)CCCCC3	0	0	0	0	0	-35
COc1cccc(/C=N/n2c(SC)nnc2-c2ccccc2)c1OC	0	0	0	0	0	0
CC1(C)N([O-])C2=C(c3ccccc3C2=O)[N+](=O)C1(C)C	0	0	?	0	0	-32
CNc1ccc(/C=C/c2ccnc3ccccc23)cc1	-	-	0	-	-	-
COc1cccc(CNC(=O)COC(=O)CCc2cc(OC)c(OC)c(OC)c2)c1	-	0	0	0	0	0
CCc1ccc(CN2CCC(Oc3cc(C(=O)NC4CC4)ccc3OC)CC2)cc1	-	-	0	-	-	-
CC1CCN(C(=O)COC(=O)CCC(=O)c2ccc(Cl)cc2)CC1	-	-	0	-	-	-
O=C(Nc1ccc2c(c1)OCCO2)C1CCN(C(=O)c2ccc(Br)cc2)CC1	0	0	0	0	0	0
CCNc1ccc2noc3c2c1C(=O)c1ccccc1-3	0	313.5	0	30.6	121.6	-43.9
CC(C)CNS(=O)(=O)c1ccc(OCC(=O)Nc2ccc3c(c2)OCCO3)cc1	0	0	0	0	0	0
COc1cc2c(cc1O)C(Cc1ccc(O)cc1)N(C)CC2 (stereo unspecified)	-	-	0	-	-	-
COc1ccccc1Cc1noc(COc2cccc(C)c2C)n1	0	0	0	0	0	-78
O=C(CCN=C1NS(=O)(=O)c2ccccc21)OCC(=O)c1ccccc1	0	0	0	0	0	0
Cc1ccc(C2NC(=O)c3ccccc3N2)s1 (stereo unspecified)	0	0	0	35	0	0
O=C(Nc1cccc(C(F)(F)F)c1)Oc1ccc(Cl)c2cccnc12	0	33.7	0	0	0	0
Cc1cccc(N2C(=O)c3cccc4c(N)ccc(c34)C2=O)c1	0	575.6	0	0	131.6	0
CCN1CCN(c2ccc(NC(=O)c3ccc(C#N)cc3F)cc2Cl)CC1	0	0	0	0	0	-43
CC1(c2ccc(OC(F)F)cc2)NC(=O)N(CC(=O)Nc2ccc(OC(F)F)cc2)C1=O (stereo unspecified)	0	50	0	0	0	-43
Cc1ccc(NC2=C(Cl)C(=O)c3ccccc3C2=O)cc1	0	0	0	0	0	-58.0
CN(C)C1C(=O)C(C(N)=O)C(=O)C2(O)C(=O)C3C(=O)c4c(O)ccc(Cl)c4C(O)C3CC12 (stereo unspecified)	-	-	0	-	-	-
CNc1oc(-c2ccc(OCc3ccccc3)cc2)nc1C#N	0	0	0	0	0	-32.2
Cc1oc2ccc(O)c(CN3CCN(Cc4ccccc4)CC3)c2c1C(=O)Nc1cccc(Cl)c1C	0	0	0	0	0	0
